Reference: PubChem BioAssay (NCI)
About 79,000 compounds went through this panel and 15% of them were active in at least one assay; those are over-represented in the sample as a whole. A number with no mark means an inactive call. Activity calls are given as the source filed them. Rule as the data show it: active = growth inhibition above about 70%; inactive = the rest.

Columns and labels:
[1] = NCI Yeast Anticancer Drug Screen. Data for the mec2-1 strain (AID 157); settings: S. cerevisiae mec2-1 strain, stronger effect = higher value
Method in brief: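 Compounds were applied to mec2-1 yeast cells. Their growth was then compared with that of vehicle-treated cultures to give growth inhibition.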

[2] = NCI Yeast Anticancer Drug Screen. Data for the rad14 strain (AID 159);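 also: 0% = growth of vehicle-treated control cultures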; settings: S. cerevisiae rad14 strain growth inhibition, stronger effect = higher value
Method in brief: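 Compound-treated yeast with a defined DNA-repair lesion; growth inhibition normalised to vehicle-treated cultures.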

[3] = NCI Yeast Anticancer Drug Screen. Data for the sgs1 mgt1 strain (AID 161);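 also: 0% = growth of cultures given vehicle only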; settings: S. cerevisiae sgs1 mgt1 strain, stronger effect = higher value
Method in brief: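 Compounds are added to genetically altered yeast, and growth is compared with cultures given vehicle alone to give percent inhibition.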

[4] = NCI Yeast Anticancer Drug Screen. Data for the CLN2oe strain (AID 163);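 also: 0% = growth of vehicle-only control cultures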; settings: S. cerevisiae CLN2oe strain, stronger effect = higher value
Method in brief: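 Cells of an engineered yeast line with disturbed cell-cycle regulation are treated with compound. Inhibition of growth is then calculated relative to the vehicle-treated reference.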

[5] = NCI Yeast Anticancer Drug Screen. Data for the cln2 rad14 strain (AID 165);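 also: 0% = growth equal to vehicle treated cultures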; settings: S. cerevisiae cln2 rad14 strain, stronger effect = higher value
Method in brief: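 Strain: cln2 rad14 yeast, altered in cell cycle control and DNA damage repair. Read-out: growth inhibition vs vehicle.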

[6] = NCI Yeast Anticancer Drug Screen. Data for the bub3 strain (AID 167); settings: S. cerevisiae bub3 mutant strain, stronger effect = higher value
Method in brief: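 Growth of a checkpoint-deficient yeast mutant is measured after compound exposure. Values represent inhibition relative to vehicle.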

[7] = NCI Yeast Anticancer Drug Screen. Data for the wt2 strain (AID 169);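 also: 0% = growth of vehicle-treated yeast cultures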; settings: S. cerevisiae wt2 strain growth inhibition, stronger effect = higher value
Method in brief: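 Growth of compound-treated yeast is measured and expressed as inhibition relative to vehicle-only controls.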

[8] = NCI Yeast Anticancer Drug Screen. Data for the mlh1 strain (AID 171);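 also: 0% = growth of vehicle-treated control cultures of the same strain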; settings: S. cerevisiae mlh1 strain growth inhibition, stronger effect = higher value
Method in brief: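 Test agents were incubated with yeast bearing a defined DNA damage repair or cell cycle control alteration; values are growth inhibition normalised to vehicle-treated cultures.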

[9] = NCI Yeast Anticancer Drug Screen. Data for the sgs1 strain (AID 173);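 also: 0% = growth of vehicle-only control cultures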; settings: S. cerevisiae sgs1 mutant, stronger effect = higher value
Method in brief: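 Strain with an altered DNA repair or cell cycle pathway exposed to compound. Growth then measured. Value = inhibition versus vehicle control.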

[10] = NCI Yeast Anticancer Drug Screen. Data for the mlh1 rad18 strain (AID 175); settings: S. cerevisiae mlh1 rad18 strain growth inhibition, stronger effect = higher value
Method in brief: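 A repair-deficient yeast strain is exposed to test compound, and growth is scored relative to vehicle-treated controls.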

[11] = NCI Yeast Anticancer Drug Screen. Data for the rad18 strain (AID 177); settings: S. cerevisiae rad18 mutant growth inhibition, stronger effect = higher value
Method in brief: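 DNA-repair-defective yeast; compound treatment; growth inhibition scored against vehicle.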

[12] = NCI Yeast Anticancer Drug Screen. Data for the wt1 strain (AID 149);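 also: 0% = growth of vehicle-treated wt1 cultures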; settings: S. cerevisiae wt1 strain (SPY 50644) growth inhibition, stronger effect = higher value
Method in brief: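 Readout: yeast growth inhibition, normalised to vehicle controls, in the wt1 strain exposed to test compounds.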

[13] = NCI Yeast Anticancer Drug Screen. Data for the rad50EPP+ strain (AID 151);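 also: 0% = growth of vehicle-treated control cultures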; settings: S. cerevisiae rad50 mutant strain, stronger effect = higher value
Method in brief: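 Measured: growth inhibition of rad50EPP+ yeast. Reference: vehicle-treated controls. Screen uses strains with defined genetic alterations in DNA damage repair or cell cycle control.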

[14] = NCI Yeast Anticancer Drug Screen. Data for the mgt1 strain (AID 153); settings: S. cerevisiae mgt1 mutant growth inhibition, stronger effect = higher value
Method in brief: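 Compounds were applied to mgt1 mutant yeast, and growth was then compared against vehicle-treated control cultures to give percent inhibition.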

[15] = NCI Yeast Anticancer Drug Screen. Data for the rad50 strain (AID 155);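 also: 0% = growth of vehicle-only cultures of the same strain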; settings: S. cerevisiae rad50 strain growth inhibition, stronger effect = higher value
Method in brief: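 Compounds were tested on a yeast strain with an engineered DNA damage repair alteration; the reported value is growth inhibition normalised to vehicle treatment.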

[16] = at 5.0 µM (retest, dose inferred, filed as 0.5)
[17] = at 50.0 µM (retest, dose inferred, filed as 5.0)

S=C1NC2(CCCCC2)NC12CCCCC2
growth inhibition ([1]; at 100.0 µM): 2%
growth inhibition ([2]; at 1.2 µM): -2%
growth inhibition ([2]; at 3.7 µM): -7%
growth inhibition ([2]; at 11.0 µM): -1%
growth inhibition ([2]; at 33.0 µM): 0%
growth inhibition ([2]; at 100.0 µM): 3%
growth inhibition [3, 16]: 30%
growth inhibition [3, 17]: 69%
growth inhibition ([3]; at 50.0 µM): 13.8%
growth inhibition ([4]; at 1.2 µM): -7%
growth inhibition ([4]; at 3.7 µM): -3%
growth inhibition ([4]; at 11.0 µM): -2%
growth inhibition ([4]; at 33.0 µM): 6%
growth inhibition ([4]; at 100.0 µM): 9%
growth inhibition [5, 16]: -30%
growth inhibition [5, 17]: 2%
growth inhibition ([5]; at 50.0 µM): -2%
growth inhibition ([6]; at 1.2 µM): -18%
growth inhibition ([6]; at 3.7 µM): -14%
growth inhibition [6, 16]: 16%
growth inhibition ([6]; at 11.0 µM): 3%
growth inhibition ([6]; at 33.0 µM): 2%
growth inhibition [6, 17]: 20%
growth inhibition ([6]; at 50.0 µM): 14.5%
growth inhibition ([6]; at 100.0 µM): 6%
growth inhibition ([7]; at 1.2 µM): -2%
growth inhibition ([7]; at 3.7 µM): -2%
growth inhibition ([7]; at 11.0 µM): 3%
growth inhibition ([7]; at 33.0 µM): 14%
growth inhibition ([7]; at 100.0 µM): 16%
growth inhibition ([8]; at 1.2 µM): -6%
growth inhibition ([8]; at 3.7 µM): -5%
growth inhibition ([8]; at 11.0 µM): 0%
growth inhibition ([8]; at 33.0 µM): 1%
growth inhibition ([8]; at 100.0 µM): -2%
growth inhibition ([9]; at 1.2 µM): -1%
growth inhibition ([9]; at 3.7 µM): -3%
growth inhibition ([9]; at 11.0 µM): 2%
growth inhibition ([9]; at 33.0 µM): 8%
growth inhibition ([9]; at 100.0 µM): 12%
growth inhibition [10, 16]: -9%
growth inhibition [10, 17]: 49%
growth inhibition ([10]; at 50.0 µM): 27.3%
growth inhibition ([11]; at 1.2 µM): -3%
growth inhibition ([11]; at 3.7 µM): -1%
growth inhibition ([11]; at 11.0 µM): 15%
growth inhibition ([11]; at 33.0 µM): 24%
growth inhibition ([11]; at 100.0 µM): 7%

Nc1nnc(N)n1-n1c(N)nnc1N
growth inhibition ([12]; at 1.2 µM): -1%
growth inhibition ([12]; at 3.7 µM): 2%
growth inhibition ([12]; at 11.0 µM): -2%
growth inhibition ([12]; at 33.0 µM): -2%
growth inhibition ([12]; at 100.0 µM): 2%
growth inhibition ([13]; at 1.2 µM): 1%
growth inhibition ([13]; at 3.7 µM): 0%
growth inhibition ([13]; at 11.0 µM): -5%
growth inhibition ([13]; at 33.0 µM): -14%
growth inhibition ([13]; at 100.0 µM): -16%
growth inhibition ([14]; at 1.2 µM): -3%
growth inhibition ([14]; at 3.7 µM): -4%
growth inhibition ([14]; at 11.0 µM): -4%
growth inhibition ([14]; at 33.0 µM): -2%
growth inhibition ([14]; at 100.0 µM): 1%
growth inhibition ([15]; at 1.2 µM): -3%
growth inhibition ([15]; at 3.7 µM): -1%
growth inhibition [15, 16]: -8%
growth inhibition ([15]; at 11.0 µM): -3%
growth inhibition ([15]; at 33.0 µM): 1%
growth inhibition [15, 17]: 92% (active)
growth inhibition ([15]; at 50.0 µM): 56.1%
growth inhibition ([15]; at 100.0 µM): 9%
growth inhibition ([1]; at 1.2 µM): 1%
growth inhibition ([1]; at 3.7 µM): 3%
growth inhibition [1, 16]: -22%
growth inhibition ([1]; at 11.0 µM): 4%
growth inhibition ([1]; at 33.0 µM): 4%
growth inhibition [1, 17]: 36%
growth inhibition ([1]; at 50.0 µM): 11.8%
growth inhibition ([1]; at 100.0 µM): 2%
growth inhibition ([2]; at 1.2 µM): -3%
growth inhibition ([2]; at 3.7 µM): -3%
growth inhibition ([2]; at 11.0 µM): -4%
growth inhibition ([2]; at 33.0 µM): -6%
growth inhibition ([2]; at 100.0 µM): 0%
growth inhibition [3, 16]: 2%
growth inhibition [3, 17]: 89% (active)
growth inhibition ([3]; at 50.0 µM): 27.9%
growth inhibition ([4]; at 1.2 µM): -3%
growth inhibition ([4]; at 3.7 µM): -14%
growth inhibition ([4]; at 11.0 µM): -8%
growth inhibition ([4]; at 33.0 µM): -6%
growth inhibition ([4]; at 100.0 µM): -4%
growth inhibition [5, 16]: -2%
growth inhibition [5, 17]: 31%
growth inhibition ([5]; at 50.0 µM): -13.2%
growth inhibition ([6]; at 1.2 µM): -1%
growth inhibition ([6]; at 3.7 µM): -1%
growth inhibition [6, 16]: -18%
growth inhibition ([6]; at 11.0 µM): 2%
growth inhibition ([6]; at 33.0 µM): 3%
growth inhibition [6, 17]: 57%
growth inhibition ([6]; at 50.0 µM): 1.05%
growth inhibition ([6]; at 100.0 µM): 0%
growth inhibition ([7]; at 1.2 µM): -1%
growth inhibition ([7]; at 3.7 µM): -1%
growth inhibition ([7]; at 11.0 µM): -5%
growth inhibition ([7]; at 33.0 µM): -2%
growth inhibition ([7]; at 100.0 µM): 1%
growth inhibition ([8]; at 1.2 µM): 0%
growth inhibition ([8]; at 3.7 µM): 0%
growth inhibition ([8]; at 11.0 µM): 0%
growth inhibition ([8]; at 33.0 µM): -1%
growth inhibition ([8]; at 100.0 µM): 2%
growth inhibition ([9]; at 1.2 µM): 0%
growth inhibition ([9]; at 3.7 µM): -1%
growth inhibition ([9]; at 11.0 µM): -1%
growth inhibition ([9]; at 33.0 µM): -1%
growth inhibition ([9]; at 100.0 µM): 4%
growth inhibition [10, 16]: 49%
growth inhibition [10, 17]: 96% (active)
growth inhibition ([10]; at 50.0 µM): 19.1%
growth inhibition ([11]; at 1.2 µM): 0%
growth inhibition ([11]; at 3.7 µM): -4%
growth inhibition ([11]; at 11.0 µM): -5%
growth inhibition ([11]; at 33.0 µM): -4%
growth inhibition ([11]; at 100.0 µM): 9%
